# Source: PubChem BioAssay
# An excerpt weighted towards active compounds, which were near 0.37% of everything screened.
# TSG101-PTAP inh: blocks PTAP/TSG101 interaction to inhibit HIV-1 budding | AID 493005 | Q99816 | Potency, µM (series often up to 115 µM), inactives show at the top dose activity change, negative = inhibition, actives largely listed as inhibitors | 340,000 tested, under 10 active | Fluorescence polarization, FITC-PTAP peptide / Tsg101 binding; active = well fitted inhibition curve with a large enough effect in the main read-out, with a control signal flat, not every such curve was filed as active; inconclusive = small, poorly fitted or top-dose-only effect, or effect the other way, or a change in a side signal; inactive = no such curve, though single readings can be large or run the other way; note: potency is the fitted concentration of half-maximal effect; % of control where 0% means no effect
# Target sequence (Q99816 whole entry, looked up): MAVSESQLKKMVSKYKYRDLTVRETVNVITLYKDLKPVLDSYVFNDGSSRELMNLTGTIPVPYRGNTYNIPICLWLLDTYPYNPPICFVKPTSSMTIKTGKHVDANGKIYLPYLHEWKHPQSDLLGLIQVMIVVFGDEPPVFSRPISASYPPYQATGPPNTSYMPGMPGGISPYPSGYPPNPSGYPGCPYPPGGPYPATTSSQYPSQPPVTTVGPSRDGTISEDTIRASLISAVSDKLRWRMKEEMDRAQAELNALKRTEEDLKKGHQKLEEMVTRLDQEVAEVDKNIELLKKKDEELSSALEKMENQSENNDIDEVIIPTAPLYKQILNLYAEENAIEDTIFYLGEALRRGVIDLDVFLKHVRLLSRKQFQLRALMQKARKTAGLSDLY
#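 FP read-out: FITC-PTAP peptide, 50 nM final, binding Tsg101 binding domain, 10 uM final; 20 min, r.t.; 10 mM HEPES pH 7.5, 0.15 M NaCl, 0.01% Tween 20, 3 mM EDTA, 0.1 mM TCEP.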
# Vif-A3G inh: Vif-A3G binding inhibition; Q9HC16; HeLa A3G-eYFP + Vif (tagged APOBEC3G with the HIV-1 protein that degrades it), YFP fluorescence, overnight; Potency, µM (doses to about 46.1 µM), without a hit: top-dose activity, negative = active, hits mostly inhibitors; actives 0.076% (n = 410,000); AID 602310; note: potency is the fitted concentration of half-maximal effect; % is set by controls: 0 for no effect and ±100 for the full control effect; nearly all actives have a fitted effect of over 60% in size
#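 HeLa cells stably expressing Vif and C-terminally eYFP-tagged A3G, seeded overnight at 37 deg C, then exposed to compound by pintool overnight at 37 deg C. Rise in yellow fluorescence (Ex 488/Em 500-530, Acumen) marks blocked Vif-driven A3G degradation.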
# CBFb-RUNX1 inh: inhibitors of human CBF-beta and RUNX1 interaction | Q01196+Q13951 | AlphaScreen CBFb-His/RUNX1-biotin binding, biochemical | Potency, µM (top dose mostly 59.8 µM), for the others: at the highest dose activity, negative = inhibition, hits mostly inhibitors | 230,000 tested, under 10 active | AID 1477; note: % of control where 0% means no effect
#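 Interaction loss through any mechanism counts as activity. Pre-formed complex of His-CBF-beta and biotin-RUNX1 (30 nM apiece) is incubated with compound 15 min, then with 50 ng nickel and 50 ng streptavidin beads for 90 min before AlphaScreen detection.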
# MBNL1 CUG block: inhibitors of human MBNL1 binding to CUG repeat RNA. Potency, µM (highest dose often 57.5 µM), inactives show at the highest dose activity change, negative = inhibition, hits mostly inhibitors. TR-FRET MBNL1-His/biotin-(CUG)12 binding, 665/545 ratio. Q9NR56. actives 0.036% (n = 280,000). AID 2675; active = well fitted inhibition curve with a large enough effect in the signal ratio, with a control signal flat, not every such curve was filed as active; inconclusive = small, poorly fitted or top-dose-only effect, or effect the other way, or a change in a side signal; inactive = no such curve, though single readings can be large or run the other way; the % refers to the signal ratio; note: potency is the fitted concentration of half-maximal effect; % is set by controls: 0 for no effect and ±100 for the full control effect
# Target sequence (Q9NR56 whole entry, looked up): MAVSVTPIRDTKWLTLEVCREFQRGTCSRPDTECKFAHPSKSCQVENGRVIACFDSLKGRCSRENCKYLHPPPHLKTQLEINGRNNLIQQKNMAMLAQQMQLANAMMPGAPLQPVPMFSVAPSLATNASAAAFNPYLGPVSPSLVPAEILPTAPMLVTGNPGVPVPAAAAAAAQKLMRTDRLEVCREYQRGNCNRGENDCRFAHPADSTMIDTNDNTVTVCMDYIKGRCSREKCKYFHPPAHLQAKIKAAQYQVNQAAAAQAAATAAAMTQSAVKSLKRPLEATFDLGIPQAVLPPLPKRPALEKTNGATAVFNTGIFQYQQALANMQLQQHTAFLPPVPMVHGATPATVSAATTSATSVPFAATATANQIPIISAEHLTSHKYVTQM
#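 Compound titration spanned 92 nM–58 uM against the MBNL1-His/biotin-(CUG)12 complex. After 60 min at room temperature with 5 nM streptavidin-XL665 and 0.055 ng/ul terbium anti-His, ratiometric 665/545 nm emission (Ex 340 nm) normalized to controls.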
# Epigenetic derep: derepresses silenced GFP reporter in murine cells; Potency, µM (titrated, usually from 53.9 µM), for inactives: top-dose GFP activation, actives largely listed as activators; murine LDR cells, GFP reporter derepression, 30 h; AID 1865; actives 0.2% (n = 280,000); note: potency is the fitted concentration of half-maximal effect; % of control where 0% means no effect; nearly all actives have a fitted effect of over 60% in size
#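 GFP-positive cell count by laser-scanning cytometry (objects 20–120 um) after 30 h, 37 C compound exposure of murine LDR cells; reporter is CMV-GFP integrated at a silenced locus, inducible by HDAC or DNMT inhibitors.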
# Vif-APOBEC3F blk: Vif-A3F binding inhibition; HeLa A3F-eYFP + Vif (tagged APOBEC3F with the HIV-1 protein that degrades it), YFP fluorescence increase; Potency, µM (titrated, usually from 46.1 µM), inactives show top-dose activity, negative = active; actives 0.2% (n = 390,000); AID 602313; note: potency is the fitted concentration of half-maximal effect; % of control where 0% means no effect; nearly all actives have a fitted effect of over 65% in size
#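 HeLa cells stably expressing Vif plus C-terminally eYFP-tagged A3F were seeded, incubated overnight at 37 deg C, dosed with compound, incubated overnight again at 37 deg C. Yellow fluorescence (Ex 488/Em 500-530) reported blocked Vif-mediated A3F-eYFP degradation.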
# The depositor's hits bear a star; i = inactive; ? = inconclusive; . = no result shown. Unless noted, calls come from the whole dose curve; as a rule, active = well fitted curve in the direction sought with a large enough effect; inconclusive = small, poorly fitted or top-dose-only effect, or another doubt; inactive = no such curve, though single readings can be large; an effect the other way counts as inactive or inconclusive.
SMILES,TSG101-PTAP inh,Vif-A3G inh,CBFb-RUNX1 inh,MBNL1 CUG block,Epigenetic derep,Vif-APOBEC3F blk
CC1(C)CC(=O)c2cc(C(=O)NCCc3ccccc3)c(=O)[nH]c2C1,.,-1%,.,.,.,.
COC(=O)Cn1c2ccc(C)cc2c2nc3ccccc3nc21,1%,1%,.,12%,.,0%
Cc1cccc(-c2noc(-c3ccc(NCc4ccco4)c([N+](=O)[O-])c3)n2)c1,.,1%,.,.,-4%,10µM*
CCOC(=O)Nc1cc2c(c(N)n1)N=C(c1ccccc1)CN2,0%,?,.,.,.,22µM*
COC(=O)C(C(C)=O)C(NC(=O)OC(C)(C)C)c1ccccc1 (stereo not given),.,.,-10%,.,1%,.
CNc1ncnc2sc(-c3ccccc3)cc12,-1%,-12%,-2%,?,0%,6%
CSc1nsc(/C=C/Nc2ccc(F)cc2)c1C#N,9%,?,-6%,.,10µM*,22µM*
CCCN1C(=O)/C(=C/c2ccc(N3CCCC3)c(C)c2)NC1=S,?,?,-3%,?,1µM*,?
O=[N+]([O-])c1cccc2[nH]cnc12,.,0%,.,.,.,.
COc1ccc(/C=C2\SC(N)=NC2=O)cc1Br,3%,1%,.,?,.,5%
COc1ccc(-c2noc(-c3ccc(NCc4ccco4)c([N+](=O)[O-])c3)n2)cc1OC,.,5%,.,.,-3%,1%
O=C1c2ccccc2-c2nc3ccccc3cc21,-3%,-8%,.,?,.,2.8µM*
CCCCCn1c(=O)[nH]c2cc(C(=O)Nc3cc(OC)cc(OC)c3)ccc2c1=O,.,-1%,.,.,2%,28µM*
CN(C)c1ccc(/C=C/N2C=CCc3c2ccc2ccccc32)cc1,.,9%,.,.,.,.
Nc1c(C(=O)O)sc2nc(-c3ccc(F)cc3)cc(-c3ccccc3)c12,0%,-18%,7%,8%,?,11µM*
CCc1ccccc1NC(=O)c1cnn2c(C(F)(F)F)cc(-c3ccc(OC)c(OC)c3)nc12,.,3%,.,.,13µM*,?
Oc1sc(C=Nc2ccc(F)cc2)c2ccccc12,?,?,9%,?,?,2.8µM*
Cc1ccnc2c(Cl)c(Cl)ccc12,.,-2%,.,.,.,.
CN(C)c1ccc(/C=C/c2ccnc3ccc(Cl)cc23)cc1,.,-16%,.,.,.,.
Cc1ccc(Nc2nc(Cl)c(C=O)s2)cc1Cl,0%,?,28%,17%,?,22µM*
O=C(C[n+]1cccc(Br)c1)c1ccc(Br)cc1,.,-2%,.,.,.,.
C=CCN1C(=O)c2ccc(C(=O)N(CC(C)C)c3c(N)n(CCCC)c(=O)[nH]c3=O)cc2C1=O,16%,7.9µM*,.,.,.,?
Cc1ccc(S(=O)(=O)Nc2nc3ccccc3nc2Nc2cccc(S(=O)(=O)N3CCCC3)c2)cc1,?,-268%,5%,-6%,1%,7.1µM*
CCNC(=O)C1CCCN(c2nnc(C)c3c(C)n(-c4ccc(C)cc4)nc23)C1 (stereo not given),.,-3%,.,.,1%,7%
COc1ccc(C(NC(=O)C(C)C)c2ccc3cccnc3c2O)cc1 (stereo not given),-4%,-22%,?,13%,3.5µM*,-5%
SMILES,TSG101-PTAP inh,Vif-A3G inh,CBFb-RUNX1 inh,MBNL1 CUG block,Epigenetic derep,Vif-APOBEC3F blk
N=c1c(C(=O)NCc2ccco2)cc2c(=O)n3ccccc3nc2n1Cc1ccc(Cl)cc1,0%,-9%,-3%,?,7.1µM*,-38%
Cn1nnnc1SCCNCc1cc(Br)ccc1OCc1ccccc1Cl,.,-15%,.,.,1%,13µM*
CN(C)c1ccc(/C=C/c2ccnc3c(Cl)cccc23)cc1,.,3.5µM*,.,.,.,.
CCc1ccccc1NC(=O)c1cc2nc(-c3ccc(OC)c(OC)c3)cc(C(F)(F)F)n2n1,.,-3%,.,.,0%,-5%
NN=C1c2ccccc2C(=O)C1C(=O)C(c1ccccc1)c1ccccc1 (stereo not given),4%,11µM*,.,.,.,i
COc1cccc(CNC(=S)Nc2ccc3c(c2)c(=O)n(C)n3Cc2ccc(F)cc2)c1,.,-3%,.,.,.,.
CC(C)(C)c1ccc(OCCn2c(CCNC(=O)C3CCCCC3)nc3ccccc32)cc1,.,-9%,.,.,.,.
CC(=O)CSc1nc(N)c(C#N)c(-c2cccs2)c1C#N,-2%,-4%,0%,245%,0%,0%
CC1=CC(C)(C)Nc2ccc(OC(=O)c3ccco3)cc21,-6%,11µM*,-5%,-2%,?,?
Cc1ccc2nc(-c3ccccn3)c(NC3CCCC3)n2c1,-5%,0%,4%,7%,0%,7.9µM*
COc1cccc(C2=CC(c3ccccc3)n3nnnc3N2)c1 (stereo not given),-1%,?,-2%,-3%,0%,-1%
N#CC1=C(N)Oc2cc(N)ccc2C1c1cccc(F)c1 (stereo not given),1%,?,.,6%,.,0%
CCCCN1C(=O)/C(=C/C=C2\N(C)c3ccccc3C2(C)C)SC1=S,.,.,-11%,2%,2.5µM*,.
CCc1ccc2nc(SCC(=O)N3CC(=O)Nc4ccccc43)c(C#N)cc2c1,-2%,?,-2%,13%,18µM*,?
Cc1cccc2cc3c(N)c(C(=O)N4CCOCC4)sc3nc12,0%,?,2%,?,1%,22µM*
CC1CCN(c2oc(-c3ccc(OCc4ccccc4Cl)cc3)nc2C#N)CC1,.,-2%,.,.,.,.
NC(=S)N/N=C/c1ccc(-c2ccccc2)o1,-4%,-21%,2%,?,1%,?
CCN1c2ccccc2NC2C1C(C(C)=O)C(=O)N2c1ccc(Cl)cc1 (stereo not given),0%,?,-15%,?,25µM*,22µM*
CCOc1cc(/C=C/C(=O)c2ccc(OC)c(CN3CCOCC3)c2)cc(Br)c1O,12%,?,.,1%,.,25µM*
CN1CCN(c2nc3ccccc3nc2NS(=O)(=O)c2ccc(Br)cc2)CC1,-9%,-10%,.,.,.,10µM*
Cc1cc(OCC(=O)Nc2nnc(C3CC3)s2)ccc1Cl,.,2.8µM*,.,.,.,-1%
O=C(OCCC12CC3CC(CC(C3)C1)C2)c1ccc(NCc2cc(O)ccc2O)cc1,2%,?,.,.,.,?
O=C(CC(Cl)(Cl)Cl)N1CCN(/[N+]([O-])=N/Oc2ccc([N+](=O)[O-])cc2[N+](=O)[O-])CC1,.,-9%,.,.,.,.
O=S1(=O)CCO[C@H]2CCCC[C@@H]2N1Cc1ccc(Cl)cc1,.,0%,.,.,.,.
